Experiment [1] in a line: optical density shifts of acrAB sulA E. coli – strain DRC41, OD650, 48 h, E. coli filamentation inducer project, primary screen (AID 1152).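 Also: E. coli MC1000 strain DRC41 lacking acrAB efflux pump and sulA.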 Conditions: higher = more signal, called active from +8 up or from −8 down.
Experiment [2] in a line: probe aLefty1 binding on compound microarray – biochemical, small-molecule microarray, 635/667 nm fluorescence, primary screen (AID 1153).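 Also: score merges spot fluorescence with signal-to-noise ratio from the scanned slide images.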 Conditions: higher = more signal.
Experiment [3] can be described thus: plasmodial surface anion channel blockers, osmotic lysis – cell-based, P. falciparum Indochina, OD700, 1 h, primary screen (AID 1154). To be noted: P. falciparum Indochina infected RBC osmotic lysis, higher = more signal, called active from +8 up or from −8 down.
The nature of experiment [4]: plasmodial surface anion channel blockers, osmotic lysis – cell-based, P. falciparum Indochina, OD700, 2 h, primary screen (AID 1155).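 Also: lysis reports solute entry through the parasite surface anion channel PSAC.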 To be noted: P. falciparum Indochina infected erythrocytes, higher = more signal, called active from +8 up or from −8 down.
A short description of experiment [5]: changes in parasitized red cell lysis, either direction – P. falciparum Indochina, OD700, 3 h, PSAC antagonist project, primary screen (AID 1156). Conditions: P. falciparum-infected erythrocytes, osmotic lysis, higher = more signal, called active from +8 up or from −8 down.
The nature of experiment [6]: plasmodial surface anion channel blockers, osmotic lysis – cell-based, P. falciparum Indochina, OD700, 18 h, primary screen (AID 1157). Conditions: P. falciparum Indochina infected erythrocytes, osmotic lysis OD700, 18 h; higher = more signal, called active from +8 up or from −8 down.
Experiment [7] can be described thus: S6 kinase pathway phospho-S6 level changes – cell-based, A549, cytoblot, luminescence, serum-stimulated, primary screen (AID 1158).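 Also: serum-stimulated A549 lung adenocarcinoma cells; signal is phosphorylated S6 detected by cytoblot immunostaining with HRP secondary.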 To be noted: 5 h, higher = more signal.
Experiment [8] has as its target NADPH oxidase 2 (Homo sapiens) (UniProt P04839). Put plainly: compounds shifting NOX2 Amplex Red fluorescence – cell-based, HEK293-NOX2, PMA-stimulated, NOX inhibitor project, primary screen (AID 1159). Also: test concentration not given here. Conditions: 45 min, higher = more signal, called active from +8 up or from −8 down.
In experiment [9] the target is NADPH oxidase 4 (Homo sapiens) (UniProt Q9NPH5). Put plainly: compounds shifting NOX4 Amplex Red fluorescence – cell-based, HEK293-NOX4, tetracycline-induced, NOX inhibitor project, primary screen (AID 1160). Conditions: HEK293-NOX4, Amplex Red H2O2 fluorescence, 45 min; higher = more signal, called active from +8 up or from −8 down.
In experiment [10] the target is NADPH oxidase 5 (Homo sapiens) (UniProt Q96PH1). Put plainly: compounds shifting NOX5 Amplex Red fluorescence – cell-based, HEK293-NOX5, NOX inhibitor project, primary screen (AID 1161). To be noted: HEK293-NOX5, ionomycin, 45 min, higher = more signal.

From PubChem BioAssay come the findings set out here.

Active and inactive are the calls of the source.

Chain of NADPH oxidase 2 (Homo sapiens) (P04839 whole entry, looked up): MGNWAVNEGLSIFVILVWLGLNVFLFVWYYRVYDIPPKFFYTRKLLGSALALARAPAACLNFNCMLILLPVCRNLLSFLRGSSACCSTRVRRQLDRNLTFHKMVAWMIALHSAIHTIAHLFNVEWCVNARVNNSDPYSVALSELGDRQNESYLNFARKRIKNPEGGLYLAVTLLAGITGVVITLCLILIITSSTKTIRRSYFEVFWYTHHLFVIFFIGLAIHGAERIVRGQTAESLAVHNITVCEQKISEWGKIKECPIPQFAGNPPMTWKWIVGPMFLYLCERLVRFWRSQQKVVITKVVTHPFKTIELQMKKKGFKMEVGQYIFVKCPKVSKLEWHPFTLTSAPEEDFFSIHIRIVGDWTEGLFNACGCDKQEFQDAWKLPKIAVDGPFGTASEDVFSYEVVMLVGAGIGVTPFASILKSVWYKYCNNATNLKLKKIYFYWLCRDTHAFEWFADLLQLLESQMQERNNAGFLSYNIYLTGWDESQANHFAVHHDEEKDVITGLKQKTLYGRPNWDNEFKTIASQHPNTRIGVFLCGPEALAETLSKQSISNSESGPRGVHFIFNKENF
Chain of NADPH oxidase 4 (Homo sapiens) (Q9NPH5 whole entry, looked up): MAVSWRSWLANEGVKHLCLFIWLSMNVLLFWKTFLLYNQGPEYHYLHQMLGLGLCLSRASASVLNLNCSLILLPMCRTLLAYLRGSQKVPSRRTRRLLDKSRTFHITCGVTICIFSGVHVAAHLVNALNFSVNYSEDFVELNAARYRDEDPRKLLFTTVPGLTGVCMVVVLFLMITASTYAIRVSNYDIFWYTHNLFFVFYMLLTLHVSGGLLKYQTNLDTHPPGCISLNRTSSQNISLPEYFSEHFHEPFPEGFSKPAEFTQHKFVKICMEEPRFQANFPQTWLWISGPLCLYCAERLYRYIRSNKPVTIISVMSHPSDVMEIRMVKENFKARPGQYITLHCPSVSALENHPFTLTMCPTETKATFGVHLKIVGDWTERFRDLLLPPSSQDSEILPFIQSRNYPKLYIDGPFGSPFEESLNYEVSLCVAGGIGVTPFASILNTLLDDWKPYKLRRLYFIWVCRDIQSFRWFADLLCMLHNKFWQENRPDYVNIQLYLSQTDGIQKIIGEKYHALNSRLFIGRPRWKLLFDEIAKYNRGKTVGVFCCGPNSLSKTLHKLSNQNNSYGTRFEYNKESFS
Chain of NADPH oxidase 5 (Homo sapiens) (Q96PH1 whole entry, looked up): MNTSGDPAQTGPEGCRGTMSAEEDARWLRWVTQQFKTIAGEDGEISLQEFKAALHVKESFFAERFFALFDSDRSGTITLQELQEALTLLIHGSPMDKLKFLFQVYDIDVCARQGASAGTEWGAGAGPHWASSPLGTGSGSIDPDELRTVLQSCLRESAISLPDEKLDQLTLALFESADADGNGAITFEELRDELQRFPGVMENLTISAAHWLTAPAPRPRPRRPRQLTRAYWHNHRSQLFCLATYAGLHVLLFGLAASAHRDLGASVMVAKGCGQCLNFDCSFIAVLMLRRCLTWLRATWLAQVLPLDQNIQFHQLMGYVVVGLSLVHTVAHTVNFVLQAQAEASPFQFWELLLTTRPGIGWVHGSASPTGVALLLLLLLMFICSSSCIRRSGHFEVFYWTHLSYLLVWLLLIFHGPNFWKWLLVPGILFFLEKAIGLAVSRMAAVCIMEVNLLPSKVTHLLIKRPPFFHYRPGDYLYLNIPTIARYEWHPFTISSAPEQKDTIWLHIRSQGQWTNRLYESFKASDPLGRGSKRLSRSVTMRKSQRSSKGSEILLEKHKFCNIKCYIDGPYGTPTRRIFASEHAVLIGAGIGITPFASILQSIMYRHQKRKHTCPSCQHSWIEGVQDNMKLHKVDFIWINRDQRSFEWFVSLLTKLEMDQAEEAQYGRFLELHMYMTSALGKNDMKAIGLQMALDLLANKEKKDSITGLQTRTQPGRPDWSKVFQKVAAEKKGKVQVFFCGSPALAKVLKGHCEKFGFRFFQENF

Take `O=C1c2ccccc2[C@@]2(Cc3ccccc3N(CC(F)(F)F)C2=O)[C@H](c2ccc(CO)cc2)N1Cc1ccccc1Cl`: the z-score was 0.606 (inactive) in experiment [1]; 0.902 (inactive) in experiment [3]; 0.638 (inactive) in experiment [4]; 0.955 (inactive) in experiment [5]; 0.5 (inactive) in [6]; 0.258 in experiment [7]. Also, the z-score was 0.0997 (inactive) in [8], -0.991 (inactive) in [9] and -0.826 in experiment [10]. The molecule further showed a composite z-score in [2] of -0.677.
Regarding `CC(C)C[C@@H]1NC(=O)[C@H]2C[C@@H](C(=O)NCCCCCCN)[C@@H](c3ccc(O)cc3)N2C1=O`, the z-score was -0.63 (inactive) in experiment [1]; 1.9 (inactive) in experiment [3]; 0.0643 (inactive) in [4]; -0.265 (inactive) in experiment [5]; 0.3 (inactive) in experiment [6]; -0.648 in [7]. The z-score in experiment [8] was 1.21 (inactive); in experiment [9], 1.05 (inactive); in experiment [10] it was 0.315. This molecule returned a composite z-score in experiment [2] of 0.51.
Consider `C=CC[C@]12N=C(c3ccc(OCCCO)cc3)O[C@H]1c1ccccc1N(Cc1ccccc1)C2=O`, for which the z-score was 0.323 (inactive) in experiment [1]; 28.8 (active) in experiment [3]; 27.9 (active) in experiment [4]; 3.64 (inactive) in experiment [5]; 6.21 (inactive) in experiment [6]; -0.329 in experiment [7]. Moreover, the z-score is -0.89 (inactive) in [8], 0.393 (inactive) in [9] and -0.835 in [10]. Also, the composite z-score in experiment [2] came out at 0.445.
Turning to `COc1ccc(CCN2C(=O)[C@@]3(c4ccc([N+](=O)[O-])cc4)CC(=O)N(C4CCCCC4)[C@@H]3c3ccc(CO)cc32)cc1`, the z-score in experiment [1] was -0.183 (inactive); in experiment [3], -0.715 (inactive); in experiment [4] it was -0.0259 (inactive); in experiment [5] it was -0.979 (inactive); in experiment [6], -0.138 (inactive); in experiment [7], -0.423. For the same molecule, the z-score was -1.47 (inactive) in [8], -0.763 (inactive) in [9] and -0.0167 in experiment [10]. In experiment [2], the composite z-score is 0.131.
For `COc1ccc([Si](C)(C)[C@H]2[C@H](CC(=O)N3Cc4ccccc4C[C@H]3CO)O[C@@]3(C(=O)N(Cc4ccc(N5CCC5=O)cc4)c4ccccc43)[C@@H]2C)cc1`, the z-score in experiment [1] is 0.97 (inactive); in experiment [3] it was 6.86 (inactive); in experiment [4] it was 1.45 (inactive); in [5], 1.46 (inactive); in [6], 1.11 (inactive); in experiment [7] it was 0.414. Besides, the figures for the z-score in experiment [8], in [9] and in experiment [10] were -0.241 (inactive), 0.465 (inactive) and -1.64, respectively. Further, the composite z-score in experiment [2] stood at 0.874.
As for `CN1C(=O)C2C=CC(C(O)C3CC=CCC3)N(NC(=O)OC(C)(C)C)C2C1=O` (stereo not given), the z-score in experiment [1] is -1.49 (inactive); in [3], 0.23 (inactive); in experiment [4] it was 0.737 (inactive); in experiment [5], -0.138 (inactive); in [6], 0.312 (inactive); in experiment [7] it was -1.01. Besides, the z-score in experiment [8] is -0.92 (inactive); in experiment [9], -0.861 (inactive); in experiment [10] it was -0.716. Moreover, the composite z-score in experiment [2] was -0.168.
Regarding `COCCCN1C(=O)[C@@]2(c3ccc([N+](=O)[O-])cc3)CC(=O)N(C3CCCCC3)[C@@H]2c2ccc(CO)cc21`, the z-score was -0.0972 (inactive) in [1]; -0.141 (inactive) in [3]; -0.063 (inactive) in experiment [4]; -0.382 (inactive) in [5]; 0.0583 (inactive) in [6]; -0.495 in experiment [7]. In addition, the z-score in experiment [8] was -2.14 (inactive); in experiment [9], -1.3 (inactive); in [10] it was -0.379. The composite z-score in experiment [2] was -0.35.
For `COCCOC(=O)N1C(=O)[C@@]2(c3cc(C#Cc4ccc(OC)cc4)ccc31)[C@H](C(N)=O)[C@H]1C(=O)O[C@H](c3ccccc3)[C@H](c3ccccc3)N1[C@@H]2c1ccccc1OCCO`, the z-score is -0.289 (inactive) in experiment [1]; 4.42 (inactive) in experiment [3]; 2.55 (inactive) in experiment [4]; -0.499 (inactive) in experiment [5]; 1.59 (inactive) in experiment [6]; -0.413 in experiment [7]. The z-score was 2.38 (inactive) in experiment [8], 1.1 (inactive) in experiment [9] and 1.44 in experiment [10]. The molecule also registered a composite z-score in experiment [2] of 0.358.
Regarding `O=C1O[C@H](c2ccccc2)[C@H](c2ccccc2)N2[C@H]1[C@@H](C(=O)Nc1nc3ccccc3s1)[C@]1(C(=O)Nc3ccc(C#CC4(O)CCCCCC4)cc31)[C@H]2c1ccc(OCCO)cc1`, the z-score is -0.558 (inactive) in experiment [1]; 3.28 (inactive) in [3]; 1.58 (inactive) in experiment [4]; 0.501 (inactive) in experiment [5]; 1.67 (inactive) in experiment [6]; -0.239 in experiment [7]. Also, the results for the z-score in experiment [8], in [9] and in experiment [10] were 0.286 (inactive), 0.11 (inactive) and -0.0468, respectively. Further, the composite z-score in experiment [2] was found to be 0.338.
Regarding `COc1ccc([Si](C)(C)[C@H]2[C@H](CCO)O[C@@]3(C(=O)N(Cc4ccc(N5C(=O)COc6ccccc65)cc4)c4ccccc43)[C@@H]2C)cc1`, the z-score in [1] is -0.609 (inactive); in experiment [3], 5 (inactive); in [4], 2.39 (inactive); in experiment [5] it was -0.645 (inactive); in experiment [6] it was 1.41 (inactive); in [7], 0.328. For the same molecule, the z-score is -0.916 (inactive) in experiment [8], 1.3 (inactive) in [9] and 2 in experiment [10]. In [2], the composite z-score was -0.0094.
For the molecule `CN(C)C(=O)[C@@]1(Cc2ccccc2CN=[N+]=[N-])N=C(c2ccc(OCCCO)cc2)O[C@H]1c1ccccc1`, the z-score is 0.381 (inactive) in experiment [1]; 20.9 (active) in [3]; 5.46 (inactive) in experiment [4]; 1.59 (inactive) in [5]; 1.45 (inactive) in [6]; -0.0813 in experiment [7]. The figures for the z-score in [8], in experiment [9] and in [10] were -2.45 (inactive), -0.0483 (inactive) and 0.524, respectively. Besides, the composite z-score in experiment [2] was determined as 1.18.
With `O=C1NC(=O)C2C1C=CC(C(O)c1cccc3ccccc13)N2Nc1ccccn1` (stereo not given), the z-score in experiment [1] is -0.0275 (inactive); in experiment [3], 1.06 (inactive); in experiment [4], 0.344 (inactive); in experiment [5], 0.274 (inactive); in experiment [6], 0.899 (inactive); in experiment [7], -0.562. Also, the z-score is -1.2 (inactive) in experiment [8], -2.83 (inactive) in experiment [9] and -2.36 in experiment [10]. Besides, the composite z-score in experiment [2] stood at 0.137.
As to `COC(=O)[C@@]1(Cc2ccccc2)[C@H]2c3cc(C(=O)N4CCCC4)n(Cc4nc5ccccc5[nH]4)c3C[C@H]2CN1C(=O)c1ccccc1`, the z-score in experiment [1] is -1.31 (inactive); in [3] it was 3.2 (inactive); in experiment [4] it was 0.541 (inactive); in experiment [5], 2.65 (inactive); in experiment [6], 0.959 (inactive); in experiment [7] it was -0.25. For the same molecule, the z-score in experiment [8] was 0.311 (inactive); in experiment [9] it was -0.142 (inactive); in experiment [10], -3. The composite z-score in experiment [2] is 1.06.
